Consider 36 compounds from PubChem BioAssay (Tox21).

Results filed as inconclusive are left out. Entries that show only a call come without a potency. Calls of active or inactive are those of the source. The call rests on the fitted dose curve; in most records, active means well fitted activation curve with a large enough effect in the repeat runs; inconclusive means weak or mixed curves; inactive means flat fitted curve, though single readings scatter.
Potency means the concentration at half of the fitted maximal effect.

This experiment in a line: A CellTox Green Cytotoxicity Assay to monitor cytotoxicity in HEK293 cells - 32 hour (AID 1224881). Further: nearly all actives have a fitted effect of over 40% in size. Conditions: CellTox Green fluorescence; series mostly up to 76.8 µM. The essentials: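 Cells (HEK293, 600/well) and dye reagent are dispensed together. After 5 h at 37 C, 23 nL compound is pinned in. Plates stay at 37 C for 40 h with fluorescence read at 0h, 8h, 16h, 24h, 32h and 40h.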
For the compound `CCc1c(Br)c(Br)c(Br)c(Br)c1Br`, the Potency entry is “inactive”.

In the case of `COc1cccc(O)c1`, the Potency entry was “inactive”.

As to `CCCCOC(=O)C(C)CC` (stereo unspecified), the Potency entry is “inactive”.

On to `CCOC(=O)COc1ccc(C)cc1`, for which the Potency entry was “inactive”.

On to `CCCCN(C)C`, for which the Potency result is “inactive”.

As to `[O]=[Zr]`, the Potency entry is “inactive”.

Take `Cc1cnccn1`: the Potency result was “inactive”.

Regarding `OCCCS`, the Potency result was “inactive”.

Turning to `O=C(O)CCn1c2c(c3ccccc31)C[C@H](NS(=O)(=O)c1ccc(F)cc1)CC2`, the Potency entry was “inactive”.

For the compound `Brc1ccccn1`, the Potency result is “inactive”.

On to `O=C1C=CC(=O)N1c1ccccc1`, for which the Potency is 11 µM (active).

Regarding `COc1cc(C(=O)NS(=O)(=O)c2ccccc2C)ccc1Cc1cn(C)c2ccc(NC(=O)OC3CCCC3)cc12`, the Potency entry is “inactive”.

Take `CCCCCCCCCCCCCc1ccccc1`: the Potency result was “inactive”.

`NCCCCCCNCCCCCCN`: the Potency result was “inactive”.

Regarding `Cc1cccc(Br)c1`, the Potency entry is “inactive”.

For `CC(C)CCOCCC(C)C`, the Potency entry was “inactive”.

On to `CCc1cccc(C)c1`, for which the Potency result is “inactive”.

As for `Cc1cccc(C)n1`, the Potency entry was “inactive”.

With `c1cc2c3c(c1)ccc1cccc(c13)C2`, the Potency is 50 µM (active).

On to `Clc1cccnc1`, for which the Potency result was “inactive”.

Regarding `Cc1ccc(O)cn1`, the Potency entry was “inactive”.

Take `O=S(O)O`: the cytotoxicity increase is 0.593% [at 15.8 µM] (inactive).

`C[Si](C)(C)Cl`: the Potency result is “inactive”.

Consider `CCOCN(C(=O)CS(=O)(=O)O)c1c(C)cccc1CC`, for which the Potency result is “inactive”.

Regarding `Cc1c(-c2ccc(O)cc2)n(Cc2ccc(OCCN3CCCCCC3)cc2)c2ccc(O)cc12`, the Potency was 19 µM (active).

On to `COc1ccc(C#N)cc1`, for which the Potency result was “inactive”.

For `C=CC(=O)OCCN(CC)CC`, the Potency result was “inactive”.

With `OCCC(O)CO` (stereo unspecified), the Potency result was “inactive”.

As for `Cn1cccc1`, the Potency result was “inactive”.

In the case of `CCOC(OCC)C(=O)c1ccccc1`, the Potency entry is “inactive”.

Regarding `CCCCCCCCCCCC(=O)N(CC)CC`, the Potency entry is “inactive”.

Regarding `CC(=O)O[C@@H]1C[C@@H]2CC[C@@]1(C)C2(C)C`, the Potency result was “inactive”.

Turning to `C=C(C)C(=O)OCCC[Si](Cl)(Cl)Cl`, the Potency entry is “inactive”.

`O=C(O)CCCCCCC(=O)O`: the Potency entry was “inactive”.

Consider `CCCCCCCCCCCCCOP(=O)(O)O`, for which the Potency entry is “inactive”.

On to `O=C1OC(OC(=O)c2cccnc2Nc2cccc(C(F)(F)F)c2)c2ccccc21` (stereo unspecified), for which the Potency entry is “inactive”.
